Reference: the antibiotic and cytotoxicity screens of Wong et al. (2023)
Out of some 39,000 compounds screened, about 3,300 (8.5%) were called active. This excerpt belongs to a sample that is enriched for actives.

What follows are compounds tested on HepG2 (assay: cytotoxicity call (relative viability < 0.9)). Conditions: 10 µM.
For `CON=C(C(=O)NC1C(=O)N2C(C(=O)[O-])=C(COC(N)=O)CSC12)c1ccco1.[Na+]` (configuration not stated), the cytotoxicity call was “inactive”.
For `Cc1cccc(=O)n1CCCCN`, the cytotoxicity call was “inactive”.
In the case of `O=C(ON1C(=O)CCC1=O)c1ccccc1`, the cytotoxicity call was “inactive”.
`CC(C)[C@H](NC(=O)[C@H](C)N(C)C)C(=O)N1CC[C@@H]2Oc3ccc(cc3)/C=C\NC(=O)[C@H](Cc3ccccc3)NC(=O)[C@H]21` was tested, and the cytotoxicity call was “inactive”.
For `N=C(N)NCCC[C@@H]1NC(=O)[C@@H](N)CSSC[C@@H](C(=O)O)NC(=O)[C@H](CC(=O)O)NC(=O)[C@@H]2CCCN2C(=O)CNC(=O)[C@H](CCCCN)NC(=O)[C@H](CC(=O)O)NC(=O)CNC1=O`, the cytotoxicity call was “inactive”.
In the case of `C[C@@H]1CCCCO[C@H](CN(C)CC2CCCCC2)[C@H](C)CN([C@H](C)CO)C(=O)c2cc(NC(=O)C3CCCCC3)ccc2O1`, the cytotoxicity call was “inactive”.
With `C[C@@H]1CN([C@H](C)CO)C(=O)c2cc(NC(=O)Nc3cccc4ccccc34)ccc2O[C@H]1CN(C)Cc1ccc(C(F)(F)F)cc1` the cytotoxicity call was “inactive”.
In the case of `C[C@H]1CN([C@@H](C)CO)C(=O)Cc2cc(NS(C)(=O)=O)ccc2O[C@@H]1CN(C)C(=O)Nc1ccccc1`, the cytotoxicity call was “inactive”.
For `COc1cccc2c1C(=O)c1c(O)c3c(c(O)c1C2=O)C[C@@](O)(C(=O)CO)C[C@@H]3O[C@H]1C[C@H](N)[C@@H](O)[C@H](C)O1`, the cytotoxicity call was “active”.
For `C[C@@H]1CN([C@H](C)CO)C(=O)Cc2cc(NC(=O)Nc3ccc(F)cc3)ccc2O[C@H]1CN(C)C(=O)Nc1ccc(C(F)(F)F)cc1`, the cytotoxicity call was “inactive”.
In the case of `COc1c2ccoc2c(OC)c2oc(=O)ccc12`, the cytotoxicity call was “active”.
For `C[C@@H]1CCCCO[C@H](CN(C)C(=O)Cc2ccccc2)[C@H](C)CN([C@@H](C)CO)C(=O)c2cc(NC(=O)c3ccccc3)ccc2O1`, the cytotoxicity call was “inactive”.
For `Cc1noc(C)c1S(=O)(=O)Nc1cccc2c1O[C@H](CN(C)Cc1ccc(-c3ccccc3)cc1)[C@H](C)CN([C@@H](C)CO)C2=O`, the cytotoxicity call was “inactive”.
With `CN(C)CC(=O)N[C@H]1CC[C@H](CC(=O)NCCN2CCCCC2)O[C@H]1CO` the cytotoxicity call was “inactive”.
`C[C@H]1CN([C@@H](C)CO)C(=O)c2ccccc2-c2ccccc2CO[C@@H]1CN(C)C(=O)Nc1ccc(-c2ccccc2)cc1` was tested, and the cytotoxicity call was “inactive”.
For `c1ccc2c(CSc3nc4ccccc4o3)cccc2c1`, the cytotoxicity call was “inactive”.
In the case of `C[C@H](CO)N1C[C@H](C)[C@@H](CN(C)Cc2ccc(C(=O)Nc3ccccc3N)cc2)Oc2ccc(NC(=O)Nc3ccccc3)cc2CC1=O`, the cytotoxicity call was “inactive”.
For `C[C@@H]1CN([C@@H](C)CO)C(=O)c2cccc(NS(=O)(=O)c3ccc(Cl)cc3)c2O[C@H]1CN(C)C(=O)Nc1ccc(C(F)(F)F)cc1`, the cytotoxicity call was “inactive”.
With `NCCC[C@@H](N)CC(=O)NC[C@H]1NC(=O)[C@@H](CO)NC(=O)[C@@H](N)CNC(=O)[C@H]([C@H]2CCN=C(N)N2)NC(=O)C(C=NC(N)=O)NC1=O` (some centres not stated) the cytotoxicity call was “inactive”.
For `C=CCN1C(=O)[C@@]2(O[C@@H](CCn3cc([C@H](O)c4ccccc4)nn3)[C@H]([Si](C)(C)c3ccc(OC)cc3)[C@H]2C)c2cc(N3C(=O)c4cccc5cccc3c45)ccc21`, the cytotoxicity call was “inactive”.
In the case of `COc1ccc(NC(=O)Nc2ccc3c(c2)C(=O)N([C@H](C)CO)C[C@@H](C)[C@@H](CN(C)Cc2ccncc2)OCCCC[C@@H](C)O3)cc1`, the cytotoxicity call was “inactive”.
For `C[C@@H]1CCCCO[C@H](CN(C)Cc2ccc(Cl)c(Cl)c2)[C@@H](C)CN([C@@H](C)CO)C(=O)c2cc(NC(=O)Nc3ccc(F)cc3)ccc2O1`, the cytotoxicity call was “active”.
With `CC1(C)C=Cc2c(c3c(c4c(=O)c(-c5ccc(O)c(O)c5)coc24)OC(C)(C)CC3)O1` the cytotoxicity call was “active”.
For `COc1ccc(CN(C)C[C@H]2OCCCC[C@@H](C)Oc3ccc(NS(=O)(=O)c4ccc(C)cc4)cc3C(=O)N([C@@H](C)CO)C[C@@H]2C)cc1`, the cytotoxicity call was “inactive”.
In the case of `C[C@H](CO)N1C[C@H](C)[C@H](CN(C)Cc2ccc(Oc3ccccc3)cc2)Oc2c(NC(=O)Nc3ccccc3)cccc2C1=O`, the cytotoxicity call was “inactive”.
`COc1ccc(S(=O)(=O)N(C)C[C@H]2Oc3c(NC(=O)Nc4cccc5ccccc45)cccc3C(=O)N([C@H](C)CO)C[C@H]2C)cc1` was tested, and the cytotoxicity call was “inactive”.
In the case of `CCC(C)C1OC2(C=CC1C)CC1CC(CC=C(C)C(OC3CC(OC)C(OC4CC(OC)C(O)C(C)O4)C(C)O3)C(C)C=CC=C3COC4C(OC)C(C)=CC(C(=O)O1)C34O)O2` (configuration not stated), the cytotoxicity call was “active”.
`C[C@H](CO)N1C[C@H](C)[C@H](CN(C)C(=O)Nc2ccc(C(F)(F)F)cc2)Oc2c(NC(=O)C3CCCCC3)cccc2C1=O` was tested, and the cytotoxicity call was “active”.
In the case of `COc1ccc(NC(=O)N(C)C[C@@H]2Oc3ccc(NC(=O)CCCCCC(=O)Nc4ccccc4N)cc3C(=O)N([C@H](C)CO)C[C@@H]2C)cc1`, the cytotoxicity call was “active”.
In the case of `C[C@H]1CN([C@@H](C)CO)C(=O)c2cccc(NC(=O)Nc3ccc(C(F)(F)F)cc3)c2O[C@H]1CN(C)S(C)(=O)=O`, the cytotoxicity call was “inactive”.
With `CCS(=O)(=O)N1CC[C@]2(CC1)CN([C@@H](CO)c1[nH]c3cc(ccc3c12)OC)C(=O)c1ccc(cc1)F` the cytotoxicity call was “inactive”.
In the case of `O=C(C[C@H]1C[C@H]2c3cc(NS(=O)(=O)c4ccc(F)cc4)ccc3O[C@H]2[C@H](CO)O1)NCc1ccc(Oc2ccccc2)cc1`, the cytotoxicity call was “active”.
In the case of `CC(C)NC(=O)Nc1ccc2c(c1)C(=O)N([C@@H](C)CO)C[C@@H](C)[C@H](CN(C)Cc1ccc(-c3ccccc3)cc1)O2`, the cytotoxicity call was “inactive”.
`O=C(C[C@H]1CC[C@H]2[C@@H](COC[C@@H](O)CN2Cc2cc(F)ccc2F)O1)N[C@@H]1CCN(Cc2ccccc2)C1` was tested, and the cytotoxicity call was “inactive”.
`C[C@H](CO)N1C[C@H](C)[C@@H](CN(C)S(=O)(=O)c2cn(C)cn2)Oc2ncc(C#CCN(C)C)cc2C1=O` was tested, and the cytotoxicity call was “inactive”.
For `Cc1ccc(O)cc1`, the cytotoxicity call was “inactive”.
In the case of `CCC(=O)N[C@@H]1C=C[C@H](CC(=O)OC)O[C@@H]1CO`, the cytotoxicity call was “inactive”.
`C[C@@H]1CCCCO[C@@H](CN(C)C(=O)Nc2cccc3ccccc23)[C@@H](C)CN([C@H](C)CO)C(=O)c2cc(NC(=O)c3ccncc3)ccc2O1` was tested, and the cytotoxicity call was “inactive”.
`C[C@@H]1CCCCO[C@H](CN(C)C(=O)C2CCCCC2)[C@@H](C)CN([C@H](C)CO)C(=O)c2cc(NC(=O)Nc3ccc(C(F)(F)F)cc3)ccc2O1` was tested, and the cytotoxicity call was “inactive”.
With `C[C@H](CO)N1C[C@H](C)[C@H](CN(C)C(=O)Nc2cccc3ccccc23)Oc2ncc(-c3cc4ccccc4o3)cc2C1=O` the cytotoxicity call was “inactive”.
`Cc1ccc(S(=O)(=O)N(C)C[C@@H]2Oc3ccc(NS(C)(=O)=O)cc3C(=O)N([C@@H](C)CO)C[C@H]2C)cc1` was tested, and the cytotoxicity call was “inactive”.
For `C[C@H](CO)N1C[C@H](C)[C@H](CN(C)C(=O)Nc2cccc3ccccc23)Oc2ccc(NC(=O)Nc3ccc(F)cc3)cc2CC1=O`, the cytotoxicity call was “inactive”.
`C[C@H]1CN([C@@H](C)CO)C(=O)c2cc(NS(=O)(=O)c3cccs3)ccc2O[C@H]1CN(C)Cc1ccncc1` was tested, and the cytotoxicity call was “inactive”.
With `O=C(Nc1cccnc1)c1nc2ncccn2n1` the cytotoxicity call was “inactive”.
`C[C@@H]1CN([C@H](C)CO)C(=O)c2cc(NC(=O)Cn3cnnn3)ccc2O[C@H]1CN(C)S(=O)(=O)c1ccc(F)cc1` was tested, and the cytotoxicity call was “inactive”.
In the case of `C[C@H](CO)N1C[C@H](C)[C@H](CN(C)Cc2ccccc2)OCCCC[C@H](C)Oc2ccc(NS(=O)(=O)c3ccc(Cl)cc3)cc2C1=O`, the cytotoxicity call was “inactive”.
With `C[C@@H]1CCCCO[C@H](CN(C)C(=O)Nc2ccc(F)cc2)[C@@H](C)CN([C@@H](C)CO)C(=O)c2cc(NC(=O)NC3CCCCC3)ccc2O1` the cytotoxicity call was “inactive”.
With `CC(C)(O)C1CCC(C)(C2C(O)CC3(C)C4CC(OC5OC(CO)C(O)C(O)C5O)C5C(C)(C)C(OC6OCC(O)C(O)C6O)CCC56CC46CCC23C)O1` (configuration not stated) the cytotoxicity call was “inactive”.
With `COC1=C2C[C@@H](C)C[C@H](OC)[C@H](O)[C@@H](C)/C=C(\C)[C@H](OC(N)=O)[C@@H](OC)/C=C/C=C(\C)C(=O)NC(=CC1=O)C2=O` the cytotoxicity call was “active”.
In the case of `C[C@H](O)C#Cc1ccc2c(c1)O[C@H](CN(C)C(=O)Cc1ccccn1)[C@@H](C)CN([C@H](C)CO)S2(=O)=O`, the cytotoxicity call was “inactive”.
For `O=C1CCOC[C@@H]2CCCN12`, the cytotoxicity call was “inactive”.
For `C[C@H]1CN([C@@H](C)CO)C(=O)c2cccc(NC(=O)c3cnccn3)c2O[C@H]1CN(C)Cc1ccccc1`, the cytotoxicity call was “inactive”.
